# PubChem BioAssay
# Activity calls are given as the source filed them.
# Legend:
# [1] = binders of probe aFSTL3 on microarray, primary screen, stem cell growth factor project, biochemical, small-molecule microarray, fluorescence 635/667 (AID 1064); settings: higher = more signal;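 also: measures binding of the biotinylated anti-FSTL3 antibody to printed compounds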
# [2] = binders from COS7 lysate, DM2A8 probe, primary screen, torsin A project, cell lysate, small-molecule microarray, fluorescence 635/667 (AID 1065); settings: higher = more signal, COS7 lysate expressing mutant human TOR1A
# [3] = binders of probe aFGF2 on microarray, primary screen, stem cell growth factor project, biochemical, small-molecule microarray, fluorescence 635/667 (AID 1067); settings: higher = more signal;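 also: measures binding of biotinylated aFGF2 protein to printed compounds on slides; z-score merges feature fluorescence and signal-to-noise across triplicate slides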
# [4] = binders of probe aFGF10 on microarray, primary screen, stem cell growth factor project, biochemical, small-molecule microarray, fluorescence 635/667 (AID 1071); settings: higher = more signal;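 also: score merges 667 nm spot intensity and signal to noise from triplicate slides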
# [5] = target: Neurogenic locus notch homolog protein 2 (Homo sapiens) (UniProt Q04721); assay: Notch2 binders on small-molecule microarrays, primary screen, biochemical, small-molecule microarray, 635 nm fluorescence, stem cell growth factors (AID 1073); settings: Notch2 binding, higher = more signal
# [6] = target: Pro-neuregulin-1, membrane-bound isoform (Homo sapiens) (UniProt Q02297); assay: NRG1 binders on small-molecule microarrays, primary screen, psychiatric disease protein project, biochemical, small-molecule microarray, fluorescence 635/667 (AID 1075); settings: NRG1 binding, 635 nm fluorescence, higher = more signal;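 also: score combines 667 nm spot fluorescence with signal to noise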
# [7] = system: Neuregulin-1 EGF-like domain; assay: binders of neuregulin-1 EGF-like domain, primary screen, biochemical, small-molecule microarray, 635 nm fluorescence (AID 1081); settings: small-molecule microarray binding, higher = more signal;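 also: binding of the protein to compounds printed on small-molecule microarray slides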
# [8] = FRG1 promoter luciferase signal modulators, primary screen, FRG1 inhibition for FSHD, cell-based, C2C12 myotubes, firefly/Renilla luciferase, luminescence (AID 1084); settings: higher = more signal, called active from +8 up or from −8 down
# [9] = binders of probe aFST on microarray, primary screen, stem cell growth factor project, biochemical, small-molecule microarray, fluorescence 635/667 (AID 1086); settings: higher = more signal;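 also: score merges 667 nm fluorescence with signal-to-noise of each printed compound spot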
# [10] = binders of probe aHhip on microarray, primary screen, stem cell growth factor project, biochemical, small-molecule microarray, fluorescence 635/667 (AID 1087); settings: higher = more signal;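 also: score merges spot fluorescence at 667nm with spot signal to noise ratio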
# [11] = system: PRMT1 (protein arginine N-methyltransferase 1); assay: PRMT1 binders on small-molecule microarrays, primary screen, biochemical, small-molecule microarray, 635 nm fluorescence (AID 1088); settings: small-molecule microarray binding, higher = more signal;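 also: binding of Prmt1 protein to compounds spotted on small-molecule microarray slides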
# [12] = yeast growth modulation, basal conditions, primary screen, YJM789 clinical isolate, OD600, 24 h (AID 1089);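 also: growth of clinical yeast isolate S. cerevisiae YJM 789 seeded 1000 cells per well; test concentration not given here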; settings: S. cerevisiae YJM789 growth, higher = more signal, called active from +8 up or from −8 down
# [13] = fission yeast growth modulation, primary screen, strain 972, OD600, 24 h, no modulator (AID 1090);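 also: basal condition with compound alone and no growth modifier present; test concentration not given here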; settings: S. pombe 972 growth, higher = more signal, called active from +8 up or from −8 down
# [14] = S. cerevisiae growth modulation with rapamycin, primary screen, strain BY4716, OD600, 96 h (AID 1091); settings: higher = more signal, called active from +8 up or from −8 down; also: test concentration not given here
# [15] = target: Torsin-1A-interacting protein 2 (Homo sapiens) (UniProt Q8NFQ8); assay: LULL1 binders on small-molecule microarray, primary screen, cell lysate, human LULL1 lysate, 635/667 nm fluorescence (AID 1092); settings: hLULL1 lysate binding, 635 nm fluorescence, higher = more signal;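 also: probe is lysate of COS7 cells overexpressing human LULL1; score merges per-feature 667 nm fluorescence with signal-to-noise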
# [16] = E. coli growth modulation, two-sided OD650, primary screen, E. coli filamentation project, strain DRC41, 24 h (AID 1093); settings: OD650, 24 h, higher = more signal, called active from +8 up or from −8 down;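 also: MC1000 strain lacking acrAB efflux and sulA so SOS filamentation is blocked; test concentration not given here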
# [17] = small-molecule microarray binders of probe aLefty2, primary screen, biochemical, biotinylated probe, 635/667 nm fluorescence (AID 1094); settings: higher = more signal;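 also: score merges spot fluorescence near 667 nm with spot signal-to-noise ratio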
# [18] = system: Noggin (protein binding on small-molecule microarray); assay: Noggin binders on small-molecule microarray, primary screen, biochemical, 635/667 nm fluorescence (AID 1095); settings: 635 nm fluorescence, higher = more signal;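 also: score merges 667 nm feature fluorescence with signal to noise over triplicate slides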
# [19] = target: Neurogenic locus notch homolog protein 3 (Homo sapiens) (UniProt Q9UM47); assay: NOTCH3 binders on small-molecule microarray, primary screen, biochemical, 635/667 nm fluorescence (AID 1096); settings: NOTCH3 binding, 635 nm fluorescence, higher = more signal
# [20] = small-molecule microarray binders of probe aEGFR, primary screen, biochemical, biotinylated probe, 635/667 nm fluorescence (AID 1097); settings: higher = more signal;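 also: probe is a biotinylated anti-EGFR antibody binding compounds printed on slides; score combines fluorescence near 667 nm and signal to noise of each spot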
# Sequence of Neurogenic locus notch homolog protein 3 (Homo sapiens) (Q9UM47 whole entry, looked up): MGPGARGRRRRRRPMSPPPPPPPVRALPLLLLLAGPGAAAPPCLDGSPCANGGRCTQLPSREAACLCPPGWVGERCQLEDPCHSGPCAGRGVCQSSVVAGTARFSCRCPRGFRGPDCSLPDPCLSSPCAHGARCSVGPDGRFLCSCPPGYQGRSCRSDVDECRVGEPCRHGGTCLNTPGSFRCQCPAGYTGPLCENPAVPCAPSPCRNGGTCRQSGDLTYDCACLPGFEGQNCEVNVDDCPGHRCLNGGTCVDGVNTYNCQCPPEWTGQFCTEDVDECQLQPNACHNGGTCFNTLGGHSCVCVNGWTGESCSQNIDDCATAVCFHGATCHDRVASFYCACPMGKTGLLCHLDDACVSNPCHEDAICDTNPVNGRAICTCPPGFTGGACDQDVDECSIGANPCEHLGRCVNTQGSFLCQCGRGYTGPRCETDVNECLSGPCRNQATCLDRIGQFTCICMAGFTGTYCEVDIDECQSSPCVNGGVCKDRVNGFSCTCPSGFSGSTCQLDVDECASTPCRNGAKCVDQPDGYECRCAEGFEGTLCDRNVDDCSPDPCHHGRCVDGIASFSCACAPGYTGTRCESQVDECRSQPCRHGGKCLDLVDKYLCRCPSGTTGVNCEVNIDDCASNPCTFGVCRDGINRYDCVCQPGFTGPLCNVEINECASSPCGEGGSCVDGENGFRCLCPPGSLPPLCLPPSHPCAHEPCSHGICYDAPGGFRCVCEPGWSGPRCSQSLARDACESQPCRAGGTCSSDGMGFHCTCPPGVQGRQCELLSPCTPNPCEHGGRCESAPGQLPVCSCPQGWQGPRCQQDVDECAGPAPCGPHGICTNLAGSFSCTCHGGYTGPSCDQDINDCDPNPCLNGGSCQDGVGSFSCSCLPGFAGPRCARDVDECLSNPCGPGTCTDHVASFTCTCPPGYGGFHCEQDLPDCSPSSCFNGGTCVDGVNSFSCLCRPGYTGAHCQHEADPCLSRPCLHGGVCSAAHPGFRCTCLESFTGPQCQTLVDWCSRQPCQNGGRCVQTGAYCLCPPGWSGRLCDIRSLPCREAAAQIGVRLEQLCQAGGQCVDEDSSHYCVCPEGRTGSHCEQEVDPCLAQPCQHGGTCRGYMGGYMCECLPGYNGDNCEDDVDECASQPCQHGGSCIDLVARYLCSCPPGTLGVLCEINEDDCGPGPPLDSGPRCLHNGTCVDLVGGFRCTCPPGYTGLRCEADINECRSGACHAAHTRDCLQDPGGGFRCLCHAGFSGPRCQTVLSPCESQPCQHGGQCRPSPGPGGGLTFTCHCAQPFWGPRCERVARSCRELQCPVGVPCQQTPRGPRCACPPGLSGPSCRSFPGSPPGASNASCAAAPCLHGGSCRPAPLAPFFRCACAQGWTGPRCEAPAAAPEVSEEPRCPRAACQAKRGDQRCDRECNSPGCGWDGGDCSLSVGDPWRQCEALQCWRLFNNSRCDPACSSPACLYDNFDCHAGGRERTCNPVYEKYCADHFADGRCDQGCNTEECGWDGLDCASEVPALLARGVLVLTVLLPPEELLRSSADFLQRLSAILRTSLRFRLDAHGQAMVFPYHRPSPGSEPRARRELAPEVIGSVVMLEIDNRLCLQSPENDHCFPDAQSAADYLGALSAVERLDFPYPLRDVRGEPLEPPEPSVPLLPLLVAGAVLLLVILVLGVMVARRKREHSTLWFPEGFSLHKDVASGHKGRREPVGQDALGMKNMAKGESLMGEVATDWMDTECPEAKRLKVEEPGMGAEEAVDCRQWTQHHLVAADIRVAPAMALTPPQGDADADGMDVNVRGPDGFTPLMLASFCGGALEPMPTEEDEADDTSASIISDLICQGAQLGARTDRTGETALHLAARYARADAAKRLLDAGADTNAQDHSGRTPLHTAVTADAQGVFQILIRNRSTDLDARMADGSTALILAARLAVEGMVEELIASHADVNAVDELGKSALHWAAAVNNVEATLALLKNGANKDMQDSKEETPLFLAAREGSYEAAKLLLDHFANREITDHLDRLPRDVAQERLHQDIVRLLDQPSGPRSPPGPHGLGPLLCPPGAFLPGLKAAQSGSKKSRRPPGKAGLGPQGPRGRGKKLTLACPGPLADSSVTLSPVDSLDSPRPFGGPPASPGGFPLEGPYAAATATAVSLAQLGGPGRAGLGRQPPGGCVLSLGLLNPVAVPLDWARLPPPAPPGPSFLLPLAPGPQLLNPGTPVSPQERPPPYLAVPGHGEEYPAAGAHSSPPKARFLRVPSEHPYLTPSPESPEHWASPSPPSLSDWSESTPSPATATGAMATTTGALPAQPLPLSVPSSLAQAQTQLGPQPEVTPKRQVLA
# Sequence of Neurogenic locus notch homolog protein 2 (Homo sapiens) (Q04721 whole entry, looked up, canonical isoform): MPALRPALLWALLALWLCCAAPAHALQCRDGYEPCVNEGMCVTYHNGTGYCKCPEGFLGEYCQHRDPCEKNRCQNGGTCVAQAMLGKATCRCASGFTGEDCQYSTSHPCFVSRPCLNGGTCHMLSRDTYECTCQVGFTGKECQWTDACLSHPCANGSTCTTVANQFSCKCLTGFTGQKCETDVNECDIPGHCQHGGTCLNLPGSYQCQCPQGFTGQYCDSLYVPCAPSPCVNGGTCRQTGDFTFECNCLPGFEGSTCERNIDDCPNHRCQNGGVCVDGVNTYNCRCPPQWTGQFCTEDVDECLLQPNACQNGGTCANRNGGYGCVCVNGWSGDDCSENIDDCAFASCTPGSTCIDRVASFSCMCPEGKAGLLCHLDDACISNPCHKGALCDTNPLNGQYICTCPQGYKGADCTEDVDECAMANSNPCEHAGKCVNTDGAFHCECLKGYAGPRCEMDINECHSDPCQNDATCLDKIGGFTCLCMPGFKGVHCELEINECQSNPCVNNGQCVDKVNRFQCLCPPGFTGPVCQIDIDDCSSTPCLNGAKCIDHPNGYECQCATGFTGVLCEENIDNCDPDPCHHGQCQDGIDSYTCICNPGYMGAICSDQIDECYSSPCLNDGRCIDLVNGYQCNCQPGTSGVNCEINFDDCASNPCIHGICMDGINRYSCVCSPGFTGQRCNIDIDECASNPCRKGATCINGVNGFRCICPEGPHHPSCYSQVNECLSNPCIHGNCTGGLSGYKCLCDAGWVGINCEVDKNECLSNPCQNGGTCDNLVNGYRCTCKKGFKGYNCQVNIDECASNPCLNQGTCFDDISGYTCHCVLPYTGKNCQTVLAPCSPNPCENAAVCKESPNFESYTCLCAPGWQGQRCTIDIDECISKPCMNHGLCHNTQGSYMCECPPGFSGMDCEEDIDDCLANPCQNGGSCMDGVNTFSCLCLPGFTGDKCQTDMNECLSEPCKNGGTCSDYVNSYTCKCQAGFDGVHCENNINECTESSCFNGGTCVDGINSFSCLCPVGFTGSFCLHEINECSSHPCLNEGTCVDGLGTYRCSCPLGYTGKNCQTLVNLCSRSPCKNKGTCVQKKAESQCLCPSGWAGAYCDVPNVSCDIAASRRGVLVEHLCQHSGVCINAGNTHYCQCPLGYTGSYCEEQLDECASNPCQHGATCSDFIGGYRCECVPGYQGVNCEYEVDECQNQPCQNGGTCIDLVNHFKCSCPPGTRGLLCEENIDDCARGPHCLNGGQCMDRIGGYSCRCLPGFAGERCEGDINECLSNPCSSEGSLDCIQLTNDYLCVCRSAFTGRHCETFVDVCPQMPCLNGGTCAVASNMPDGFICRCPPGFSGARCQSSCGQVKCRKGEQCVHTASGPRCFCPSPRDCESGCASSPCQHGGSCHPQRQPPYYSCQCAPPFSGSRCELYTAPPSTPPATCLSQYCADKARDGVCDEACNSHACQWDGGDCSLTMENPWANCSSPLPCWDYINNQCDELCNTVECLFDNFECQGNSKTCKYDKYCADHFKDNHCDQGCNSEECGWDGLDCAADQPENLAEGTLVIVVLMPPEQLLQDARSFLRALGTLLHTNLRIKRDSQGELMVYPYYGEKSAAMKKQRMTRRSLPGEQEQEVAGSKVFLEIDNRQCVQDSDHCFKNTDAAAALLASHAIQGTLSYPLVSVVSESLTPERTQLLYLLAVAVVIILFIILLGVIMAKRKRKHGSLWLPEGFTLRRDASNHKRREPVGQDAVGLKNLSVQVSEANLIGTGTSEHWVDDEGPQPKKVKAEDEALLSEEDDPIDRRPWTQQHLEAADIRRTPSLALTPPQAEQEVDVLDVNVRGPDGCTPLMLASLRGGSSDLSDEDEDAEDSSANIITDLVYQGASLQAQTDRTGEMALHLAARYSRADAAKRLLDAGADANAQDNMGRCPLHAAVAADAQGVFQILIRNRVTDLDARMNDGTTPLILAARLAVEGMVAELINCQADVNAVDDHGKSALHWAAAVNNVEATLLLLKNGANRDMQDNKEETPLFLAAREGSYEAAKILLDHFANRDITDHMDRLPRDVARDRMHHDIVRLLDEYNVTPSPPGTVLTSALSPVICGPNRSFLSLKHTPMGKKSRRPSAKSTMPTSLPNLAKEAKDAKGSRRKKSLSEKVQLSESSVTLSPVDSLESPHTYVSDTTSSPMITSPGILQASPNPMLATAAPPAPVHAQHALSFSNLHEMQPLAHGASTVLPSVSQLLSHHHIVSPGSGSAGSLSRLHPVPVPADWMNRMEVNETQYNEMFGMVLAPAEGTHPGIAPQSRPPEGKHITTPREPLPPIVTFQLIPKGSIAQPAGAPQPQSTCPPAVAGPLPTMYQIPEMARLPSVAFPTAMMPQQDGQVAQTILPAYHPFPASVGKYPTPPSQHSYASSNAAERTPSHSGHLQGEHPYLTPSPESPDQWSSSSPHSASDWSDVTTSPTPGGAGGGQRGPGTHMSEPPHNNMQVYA
SMILES,composite z-score [1],composite z-score [2],composite z-score [3],composite z-score [4],composite z-score [5],composite z-score [6],composite z-score [7],z-score [8],composite z-score [9],composite z-score [10],composite z-score [11],z-score [12],z-score [13],z-score [14],composite z-score [15],z-score [16],composite z-score [17],composite z-score [18],composite z-score [19],composite z-score [20]
CC(C)(C)N1CC=CC23O[C@@H]4C=CCCOC(=O)C4[C@H]2C(=O)N(CCO)[C@@H]3C1=O (stereo not given in full),-0.0666,-0.46,-0.132,-0.133,-0.717,0.767,1.48,0.22 (inactive),-0.474,-0.236,0.13,-0.125 (inactive),-0.229 (inactive),-0.0913 (inactive),-1.67,0.976 (inactive),-0.267,-0.365,-0.696,-0.112
[N-]=[N+]=NCc1ccccc1C[C@@]1(C(=O)NCc2ccccc2)N=C(c2ccc(OCCCO)cc2)O[C@@H]1c1ccccc1N=[N+]=[N-],0.298,0.421,0.0075,0.629,1.33,1.07,1.1,-1.81 (inactive),1.27,0.143,1.18,-1.38 (inactive),1.57 (inactive),6.91 (inactive),2.88,0.213 (inactive),0.198,-0.247,0.412,-0.0831
COc1ccc(C#Cc2ccc3c(c2)[C@]2(C(=O)N3)[C@H](c3ccc(O)cc3)N3[C@H](c4ccccc4)[C@H](c4ccccc4)OC(=O)[C@H]3[C@@H]2C(=O)O)cc1,-0.789,0.413,-0.161,0.831,0.761,0.555,1.13,-0.471 (inactive),-0.541,-1.08,0.525,1.11 (inactive),-1.18 (inactive),0.0572 (inactive),3.12,1.43 (inactive),-0.383,-0.28,-0.17,-0.0507
O=C1O[C@H](c2ccccc2)[C@H](c2ccccc2)N2[C@H]1[C@@H](C(=O)N1CCN(c3ncccn3)CC1)[C@]1(C(=O)Nc3ccc(C#CC4(O)CCCCCC4)cc31)[C@H]2c1ccc(OCCO)cc1,0.696,0.968,0.0583,1.2,1.52,2.25,1.22,1.8 (inactive),2.45,0.334,1.53,2.89 (inactive),1.42 (inactive),5.4 (inactive),3.79,-0.409 (inactive),1.19,1.68,1.08,0.471
OCC1CC(c2ccccc2)=NO1 (stereo not given),-0.315,0.239,-0.0242,0.202,-0.244,-0.584,-0.164,0.557 (inactive),0.127,0.235,-1.11,-0.248 (inactive),-0.0256 (inactive),0.368 (inactive),-1.3,0.677 (inactive),-0.119,0.397,-0.473,-0.068
CN(C)C(=O)[C@@]1(Cc2ccccc2CN=[N+]=[N-])N=C(c2ccc(OCCCO)cc2)O[C@H]1c1ccccc1CN=[N+]=[N-],0.262,-0.159,0.222,0.776,1.52,1.64,1.29,-4.01 (inactive),0.457,-0.388,0.88,0.733 (inactive),1.19 (inactive),15.6 (active),2.6,0.0474 (inactive),0.514,-0.586,0.456,0.424
COC(=O)c1c2oc(c1C(=O)OC)C(=O)N(Cc1ccccc1)Cc1cn(nn1)C[C@H](Cc1ccccc1)NC(=O)N[C@H](CO)CC2,-0.462,-0.277,-0.105,0.138,-0.0194,0.229,1.1,-0.736 (inactive),0.0118,0.0092,0.707,-3.16 (inactive),-1.15 (inactive),0.0108 (inactive),1.69,0.101 (inactive),-0.256,0.698,0.43,-0.11
NC(=O)NCC#Cc1ccc2c(c1)[C@]1(C(=O)N2)[C@H](C(=O)O)[C@H]2C(=O)O[C@H](c3ccccc3)[C@H](c3ccccc3)N2[C@@H]1c1ccc(OCCO)cc1,0.131,0.35,-0.139,0.0382,0.247,0.881,0.851,-0.359 (inactive),0.718,-0.0994,1.1,0.33 (inactive),0.459 (inactive),-0.524 (inactive),1.37,0.8 (inactive),-0.199,0.205,0.1,-0.181
O=C(NCCCCCNC(=O)/C(Cc1ccccc1)=N/O)OCc1ccccc1,-0.51,0.148,-0.25,0.293,0.421,-0.181,-0.422,-0.213 (inactive),0.152,-0.409,-0.276,-1.72 (inactive),-1.43 (inactive),-1.89 (inactive),-0.625,2.16 (inactive),-0.17,0.164,0.253,-0.127
C=C(C)c1cc2c(c(CCCCCC)n1)[Si](C(C)C)(C(C)C)OC2,-0.392,-1.42,-0.157,-1.05,-1.03,-0.792,-1.02,-0.647 (inactive),-0.437,0.0201,-0.293,1.21 (inactive),0.653 (inactive),-0.9 (inactive),-1.03,-1.17 (inactive),-0.193,-0.714,-0.64,-0.287
C=CC1c2cc(O)c(OC)cc2CCN1Cc1cc2c(cc1Br)OCO2 (stereo not given),1.54,1.07,-0.101,-0.15,-0.322,1.19,1.22,-0.454 (inactive),0.221,-0.132,1.25,-17.7 (active),-19.8 (active),-1.33 (inactive),2.51,-2 (inactive),0.386,0.289,0.435,-0.132
CC(CO)N1C(=O)[C@@H]2[C@H]3C(=O)OCC=C[C@H]3OC23C=CCN(C(C)(C)C)C(=O)[C@@H]13 (stereo not given in full),-0.279,0.261,-0.128,0.337,-0.175,-0.305,1.51,1.76 (inactive),-0.415,-0.0618,-0.507,-0.0994 (inactive),-0.0932 (inactive),-0.422 (inactive),-1.25,-0.607 (inactive),-0.103,-0.429,-0.0056,-0.0656
COc1cc(OC)c(C(O)C2C=CC3C(=O)N(C)C(=O)C3N2NC(=O)OC(C)(C)C)cc1Br (stereo not given),0.411,-0.381,0.232,0.843,1.76,1.85,1.37,-0.612 (inactive),1.84,0.0522,1.54,0.24 (inactive),-0.324 (inactive),0.828 (inactive),3.39,-0.188 (inactive),0.368,0.137,1.02,0.128
O=C1c2ccccc2[C@](Cc2ccccc2I)(C(=O)NCC(F)(F)F)[C@H](c2ccc(CO)cc2)N1C1CCCCC1,-0.0894,-0.089,0.0772,0.94,1.14,1.76,0.985,-0.85 (inactive),0.593,-0.134,1.56,0.0808 (inactive),-1.76 (inactive),-0.0447 (inactive),3.02,1.38 (inactive),-0.0408,0.169,1.08,-0.0315
CCCCN1CC=CC23O[C@@H]4/C=C\CCC(C)OC(=O)C4[C@H]2C(=O)N(C(CO)C(C)C)[C@@H]3C1=O (stereo not given in full),-0.513,0.642,-0.0976,0.291,-0.358,0.362,1.45,-0.095 (inactive),-0.19,-0.201,0.738,-0.824 (inactive),-0.753 (inactive),-0.528 (inactive),2.77,-0.318 (inactive),-0.166,0.21,0.395,-0.123
C=C[C@@H](OC)[C@H](OC(=O)Nc1ccc(SC)cc1)c1ccc(O)c(F)c1,0.0213,0.5,-0.0024,0.362,-0.0166,1.25,1.35,3.87 (inactive),0.2,-0.069,1.56,1.05 (inactive),0.123 (inactive),1.65 (inactive),2.58,0.374 (inactive),-0.0654,0.808,0.185,-0.126
O=c1n(-c2ccccc2)c(=O)n2n1CC(COc1ccccc1)=C([C@H](O)CCc1ccccc1)[C@@H]2CO,-0.333,-0.0765,-0.141,0.265,0.094,-0.153,0.0463,-2.53 (inactive),0.0915,-0.318,0.17,-1.33 (inactive),-1.79 (inactive),-0.868 (inactive),-0.173,2.68 (inactive),-0.153,0.701,-0.196,-0.08
CC1=C[C@@]2(CO)C(=O)[C@]3(CO3)[C@@H]1[C@H]1[C@]2(C)C=C(CO)C(=O)[C@]12CO2,-0.457,-0.42,-0.0782,0.345,0.31,0.194,0.677,-1.35 (inactive),0.614,0.459,0.295,-1.32 (inactive),-9.27 (active),-0.946 (inactive),0.0091,0.179 (inactive),-0.113,0.177,0.652,-0.276
[N-]=[N+]=Nc1ccccc1[C@H]1OC(c2ccc(OCCCO)cc2)=N[C@@]1(CCS(=O)(=O)c1ccccc1)C(=O)NCCN1CCOCC1,0.052,0.0825,0.115,0.839,1.28,1.35,1.12,5.72 (inactive),1.58,-0.166,1.55,0.299 (inactive),1.13 (inactive),0.683 (inactive),3.3,0.17 (inactive),0.414,0.55,0.839,0.154
C[C@]1(C(=O)NC2CC2)c2ccccc2C(=O)N(Cc2ccccc2)[C@H]1c1ccc(CO)cc1,0.942,-0.729,-0.116,-0.796,-0.956,-0.145,0.659,-1.69 (inactive),-0.346,-0.511,-1.09,-0.653 (inactive),-1.75 (inactive),-0.785 (inactive),-0.488,1.84 (inactive),-0.0873,-0.918,-1.59,-0.278
